Only some compounds are listed: those with a hit (about 1.1% of all), similar ones and a draw of the others.
RXFP1 antag – qHTS Assay for Antagonists of the Relaxin Receptor RXFP1; HEK293-RXFP1, relaxin-stimulated cAMP HTRF, 30 min; active compounds read low; activity change, negative = inhibition, % at 57.5 µM; actives 0.59% (n = 350,000); AID 1259400, 2018;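 active = activity change of -60% or lower, but not beyond a set lower limit; inconclusive = change between -60% and -40%, or beyond the set limit; inactive = change above -40%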; note: % is set by controls: 0 for no effect and ±100 for the full control effect
Integrin act MD – qHTS for Activators of Integrin-Mediated Alleviation for Muscular Dystrophy | alpha7betagal myoblasts, beta-gal FDG fluorescence, 48 h | Potency, µM (series often up to 38.3 µM), without a hit: at the top dose activation, hits mostly activators | actives 0.064% (n = 350,000);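 note: potency is the fitted concentration of half-maximal effect; 100% = response of the positive control SU9516; nearly all actives have a fitted effect of over 60% in size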
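alpha7betagal+/- myoblasts (passage 13, 250/well) treated 48 h at 37C with compounds at 1:260 dilution of DMSO stock. Lysed, then beta-galactosidase activity read as FDG fluorescence (ex 480/em 540) after 30 min, with pre-read for autofluorescence.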
RXFP1 agonist – qHTS Assay for Agonists of the Relaxin Receptor RXFP1 | Relaxin receptor 1 (Homo sapiens), Q9HBX9 | HEK293T-RXFP1 cAMP TR-FRET, 30 min; response scale: percent of porcine relaxin response, buffer zero | Potency, µM (series often up to 57.5 µM), without a hit: top-dose activation, hits mostly activators | actives 0.3% (n = 370,000); note: potency is the fitted concentration of half-maximal effect; % is set by controls: 0 for no effect and ±100 for the full control effect; nearly all actives have a fitted effect of over 60% in size
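cAMP rise read by TR-FRET after 30 min, 37C compound exposure (up to 58 uM) in RXFP1-transfected HEK293 cells with Ro 20174 present. EC50 from Hill-equation fits, with 29 nM porcine relaxin as 100% and buffer as basal.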
gsp antagonist – qHTS for Antagonists of gsp, the Etiologic Mutation Responsible for Fibrous Dysplasia/McCune-Albright Syndrome: qHTS; Potency, µM (doses to about 76.9 µM), for the others: top-dose activity change, negative = inhibition, hits mostly inhibitors; gsp-mutant cells, cAMP HTRF, 30 min; actives 0.4% (n = 340,000); calls by dose curve; cell line not stated here;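 note: intracellular cAMP measured with PDE inhibitor Ro 20-1724 present during compound exposure; potency is the fitted concentration of half-maximal effect; % is set by controls: 0 for no effect and ±100 for the full control effect; nearly all actives have a fitted effect of over 65% in size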
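Cells, 2000/well, grown 16–24 h in DMEM 10% FBS with 0.5 mg/ml G418, then compounds plus […] (300 uM addition stock), 30 min at 37C. cAMP read by HTRF (cAMP-d2 and anti-cAMP antibody-K in lysis buffer) after 30 min RT.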
gsp ag – qHTS for Agonist of gsp, the Etiologic Mutation Responsible for Fibrous Dysplasia/McCune-Albright Syndrome: qHTS | gsp mutant cells, cAMP HTRF, 30 min | Potency, µM (highest dose often 76.9 µM), for the others: at the top dose activation (cAMP increase), usual class: activators | actives 0.13% (n = 340,000); active = well fitted activation curve with a large enough effect; inconclusive = small, poorly fitted or top-dose-only effect, or another doubt; inactive = no such curve, though single readings can be large or run the other way; cell line not stated here;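 note: phosphodiesterase inhibitor Ro 20-1724 added with compounds to block cAMP breakdown; potency is the fitted concentration of half-maximal effect; nearly all actives have a fitted effect of over 60% in size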
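Cells stably selected in G418 were plated at 2000/well, grown 16-24 hr, then given compounds in DMSO with the PDE inhibitor […] (300 uM solution added) for 30 min at 37C; cAMP was read by HTRF.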
ASM inhibitor – Inhibitors of Secretory Acid Sphingomyelinase (S-ASM): qHTS | placental ASM, HMU-PC fluorogenic substrate, 60 min | Sphingomyelin phosphodiesterase (Homo sapiens), P17405 | Potency, µM (series often up to 57.5 µM), inactives show at the top dose activity change, negative = inhibition, usual class: inhibitors | actives 0.006% (n = 340,000) | AID 504937, 2011; note: potency is the fitted concentration of half-maximal effect
Target sequence (P17405 47-631 limits assumed): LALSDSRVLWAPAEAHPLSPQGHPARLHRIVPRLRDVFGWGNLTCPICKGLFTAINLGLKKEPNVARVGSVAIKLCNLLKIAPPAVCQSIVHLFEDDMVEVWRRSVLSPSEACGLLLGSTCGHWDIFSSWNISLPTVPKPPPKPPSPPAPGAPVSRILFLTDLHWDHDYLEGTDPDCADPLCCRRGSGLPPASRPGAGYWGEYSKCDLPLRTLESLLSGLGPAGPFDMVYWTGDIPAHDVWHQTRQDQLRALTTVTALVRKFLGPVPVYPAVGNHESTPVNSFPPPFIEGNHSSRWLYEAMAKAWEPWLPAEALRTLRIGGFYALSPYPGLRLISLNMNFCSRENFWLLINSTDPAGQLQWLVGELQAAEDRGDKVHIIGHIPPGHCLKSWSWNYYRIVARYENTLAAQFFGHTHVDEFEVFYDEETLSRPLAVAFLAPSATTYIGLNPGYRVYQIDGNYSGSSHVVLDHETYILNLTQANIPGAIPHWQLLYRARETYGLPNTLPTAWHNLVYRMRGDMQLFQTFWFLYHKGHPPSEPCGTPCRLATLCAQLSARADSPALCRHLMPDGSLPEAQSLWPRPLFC
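Fluorogenic HMU-PC substrate (9 uM final) is turned over by placental ASM in 60 min at 37 C after a 10 min compound preincubation. Reaction ended by alkaline stop (pH 10), with fluorescence read at 386/447 nm.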
Numbers without * were called inactive; i = inactive; ? = inconclusive; . = no result given; ! = not active in a repeat; [ ] = another dose, or the depositor's remark. Unless noted, calls come from the whole dose curve; as a rule, active = well fitted curve in the direction sought with a large enough effect; inconclusive = small, poorly fitted or top-dose-only effect, or another doubt; inactive = no such curve, though single readings can be large; an effect the other way counts as inactive or inconclusive.

SMILES | RXFP1 antag | Integrin act MD | RXFP1 agonist | gsp antagonist | gsp ag | ASM inhibitor
Cc1cc(C)n2nc3nc4c(cc3c2n1)CCCC4 | 2.6 | 18.0% | 12.6% | 18.7% | 14.1µM* | i
Cc1ccc(N2CCN(c3nc4ccc(C(=O)c5ccccc5)cc4n4cnnc34)CC2)c(C)c1 | -10.3 | . | 19.7% | . | . | .
Cc1ccn2c(=O)c(C(=O)NCCN3CCOCC3)c(O)nc2c1 | 17.9 | 30.6% | 1.4% | 13.0% | 48.8% | 4.5%
CCc1ccc(Cc2cnc(NC(=O)C3=NCCN3)s2)cc1 | -116.5* | -17.9% | -3.0% | -4.6% | 9.2%[15.4 µM] | -3.2%
O=C(NC1CCCCC1)c1sc(=S)n2c1[nH]c(=O)c1ccccc12 | -2.5 | -17.9% | 0.4% | 44.7µM* | -37.0% | -0.9%
Oc1c(C(Nc2cccc(C(F)(F)F)c2)c2ccncc2)ccc2cccnc12 (centres undefined) | -60.8* | -27.6% | 1.8% | -9.0% | -5.3%[15.4 µM] | -11.8%
Cc1ccc(C)c(OCCC(=O)OCC(=O)N(C)c2c(N)n(Cc3ccccc3)c(=O)[nH]c2=O)c1 | -63.5* | -2.7% | 0.8% | 7.0% | 3.7%[15.4 µM] | 1.1%
CCn1c(CNc2cccc(C(F)(F)F)c2)n[nH]c1=S | -110.3* | 6.6% | -0.8% | 1.8% | -4.4% | 0.5%
O=C(C=C=Nc1ccccc1)C(=O)N=C=Cc1ccccc1 | -61.5* | -74.4% | -2.0% | -12.5% | 17.6%[15.4 µM] | 4.8%
CC(=O)N1CCN(c2ccc(Nc3ncnc4c3oc3ccccc34)cc2)CC1 | -35.4 | -30.1% | 0.4% | 28.2µM* | 3.0% | -2.2%
Nc1nonc1-n1nnc(C(=O)N/N=C/c2cccc(Cl)c2)c1-c1cccs1 | -21.6 | 6.3% | 3.4% | 39.8µM* | -2.4% | -10.4%
Cc1cc(=O)nc2c3ccccc3n(C(C)C(=O)NCCN3CCOCC3)n12 (centres undefined) | -1.3 | 4.9% | 8.0% | -0.5% | 9.6% | 7.1%
CC(C)C(=O)OCc1cccc(OC(=O)[C@@H]2N3C(=O)[C@@H](NC(=O)Cc4ccccc4)[C@H]3SC2(C)C)c1 | -17.8 | . | . | . | . | .
O=C(COC(=O)CNC(=O)c1ccc(Br)o1)Nc1ccc2c(c1)OCCO2 | 3.0 | -1.5% | 0.5% | 50.1µM* | -114.1% | 1.0%
CCOC(=O)c1ccccc1NC(=O)COC(=O)CC(C)(C)CC1=NS(=O)(=O)c2ccccc2N1 | . | . | 2.1% | . | . | .
COc1ccccc1Cn1c(CNS(=O)(=O)c2ccc(Cl)s2)nc2cccnc21 | 1.1 | . | -1.3% | . | . | .
O=C1/C(=C\c2ccccn2)SC(=S)N1c1ccc(S(=O)(=O)Nc2nccs2)cc1 | -80.7* | -15.6% | 0.3% | 39.8µM* | 0.2%[15.4 µM] | -9.4%
c1ccc2c(c1)OC(CCCN1CCCCC1)c1ccccc1S2 (centres undefined) | ? | -52.2% | 1.8% | 21.1% | -6.0% | -1.8%
CCc1ccc(OCC(=O)Nc2ccc3c(c2)c2ccccc2n3CC)c(Br)c1 | 0.7 | . | ? | . | . | .
Cc1cccc2c1-c1sc(C(=O)NCCCN3CCN(c4cccc(Cl)c4)CC3)cc1CO2 | . | . | 2.6% | . | . | .
COCCCNC(=O)/C(C#N)=c1\s/c(=C\c2ccccc2OC(F)F)c(=O)n1CCCOC | -3.0 | -32.1% | 0.2% | -1.5% | 3.4%[15.4 µM] | 38.6%
CC(=O)c1ccc(NC(=O)c2ccc(NC(=O)CCS(=O)(=O)c3cccs3)cc2)cc1 | ? | -39.1% | 1.7% | ? | -1.7%[15.4 µM] | -3.7%
Cc1nn(-c2ccccc2)c(Cl)c1C(=O)N1CCN(c2ncnc3c2cnn3-c2ccccc2)CC1 | ? | -58.2% | -1.3% | 12.6µM* | 22.0% | -9.9%
CCOP1(=O)OCC2OC(n3cnc4c(N)ncnc43)C(O)C2O1 (centres undefined) | 32.0 | 14.9% | 10µM* | 30.6% | 112.4%[15.4 µM] | -3.0%
O=C(c1cccc(Cl)c1)N1c2ncnn2C2(CCCCC2)[C@@H]2CCCC[C@@H]21 | -61.3* | . | -2.6% | . | . | .
SMILES | RXFP1 antag | Integrin act MD | RXFP1 agonist | gsp antagonist | gsp ag | ASM inhibitor
O=C(Nc1cccc(NC(=O)c2ccccc2Cl)c1)c1ccc([N+](=O)[O-])o1 | 29.9 | -50.6% | -1.1% | 39.8µM* | -20.3% | -11.9%
O=C(c1cccc(Cl)c1)N1c2nc(-c3ccco3)nn2C2(CCCCC2)[C@@H]2CCCC[C@@H]21 | -3.9 | . | 0.6% | . | . | .
COc1ccc(Nc2ncc3c(n2)CCN(Cc2cc(Br)cs2)C3)c(OC)c1 | -5.9 | . | 0.6% | . | . | .
O=C1C=CC(=O)c2c(O)c(N3CCN(CCOCCO)CC3)c(Br)c(O)c21 | -105.0* | -56.9% | . | 25.1µM* | ? | -2.2%
CCC(Sc1nc2ccccc2c2nc(CCn3c(C)nc4ccccc43)nn12)C(=O)Nc1ccc(F)cc1 (centres undefined) | 2.1 | . | -0.9% | . | . | .
CCOc1cc(N2CCOCC2)c(OCC)cc1NC(=O)c1cnccn1 | -6.6 | -9.7% | . | 1.7% | -4.5%[15.4 µM] | -7.2%
COCCN1C(=O)C(O)=C(C(=O)c2cccs2)C1c1ccccc1 (centres undefined) | -6.1 | 12.5% | 26.7% | 7.6% | 3.55µM* | 2.5%
COc1ccc(CN2C(=O)c3cccnc3C2=O)cc1S(=O)(=O)N1CCCCC1C (centres undefined) | 27.6 | 2.9% | 7.08µM* | 29.1% | 7.08µM* | -3.0%
O=C(CN1CCOCC1)NNc1c2ccccc2nc2ccccc12 | -62.2* | 17.5% | -5.0% | ? | 10.0% | 4.4%
CCN(CC)c1c([N+](=O)[O-])c(=O)n(C)c2ccccc12 | -35.0 | 7.4% | -1.0% | -7.5% | -9.4%[15.4 µM] | 0.0%
COc1ccc(N2CCCC2)c(NC(=O)c2ccc([N+](=O)[O-])o2)c1 | 2.5 | 7.94µM* | -0.6% | -4.4% | -2.3%[15.4 µM] | -8.2%
CCCc1cc(C(=O)Nc2ccc(C(=O)c3ccc(F)cc3)cc2)n(C)n1 | -13.6 | 11.3% | 0.6% | 35.5µM* | 21.1% | -2.2%
CCc1nc2ccc(C(=O)NCCc3ccc(OC)cc3OC)cc2nc1CC | -71.4* | . | -0.7% | . | . | .

Source: PubChem
